Reference: ChEMBL document CHEMBL1157539, “Thousands of chemical starting points for antimalarial lead identification” (Nature, 2010)

Columns and labels:
Format in all cases: functional
Plasmodium falciparum [1] = assay: GSK_TCMDC: Inhibition of Plasmodium falciparum 3D7 in whole red blood cells, using parasite LDH activity as an index of growth. Test compounds present at 2uM
Plasmodium falciparum [2] = assay: GSK_TCMDC: Inhibition of Plasmodium falciparum Dd2 in whole red blood cells, using parasite LDH activity as an index of growth. Test compounds present at 2uM
HepG2 = assay: GSK_TCMDC: Percent inhibition of human HepG2 cell line. Test compounds present at 10uM.

Structure (SMILES) | Inhibition (Plasmodium falciparum [1]) [%] | Inhibition (Plasmodium falciparum [2]) [%] | Inhibition (HepG2) [%]
COc1ccc(C(=O)CC(=O)c2ccc(OC)cc2OC)c(OC)c1 | 98 | 0 | 1
O=C(Nc1ccc(OC2CCN(Cc3ccccc3)C2)c(Cl)c1)c1ccc(F)cc1.O=C(O)C(F)(F)F (stereo not drawn) | 90 | 87 | 7
CC[C@H](C)CNC(=O)c1cncc(-c2ccc(CNC3Cc4ccccc4C3)cc2)c1.O=C(O)C(F)(F)F | 100 | 95 | 14
O=c1cc(NCCCNCc2cc(C(F)(F)F)ccc2Cl)[nH]c2ccccc12 | 90 | 20 | 25
CNC(=O)C1Cc2c([nH]c3ccc(Br)cc23)C2(CCN(CCc3ccccc3)CC2)N1 (stereo not drawn) | 100 | 60 | 15
COc1ccccc1C1CCN(C2CCC(NC(=O)/C=C/c3cc(F)cc(C(F)(F)F)c3)CC2)CC1 (stereo not drawn) | 98 | 57 | 92
O=C(Nc1ccc(-c2cccc(-c3nc4ccccc4[nH]3)c2)cc1)Nc1ccc(F)c(F)c1F | 100 | 96 | 74
COc1ccccc1N1CCN(C(C(=O)NCc2ccc3c(c2)OCO3)c2ccc(C)cc2)CC1 (stereo not drawn) | 85 | 81 | 1
Cc1ccc(CON2C(N)=NC(N)=NC23CCCCC3)c2ccccc12.Cl | 98 | 56 | 57
c1ccc(Oc2ccc(Nc3ccnc4cc(-c5ccc(CNCCN6CCOCC6)o5)ccc34)cc2)cc1 | 99 | 99 | 20
CC(CNC(=O)C(c1cc2ccccc2o1)N1CCN(C(c2ccccc2)c2ccccc2)CC1)c1ccccc1 (stereo not drawn) | 99 | 89 | 2
N#Cc1ccc(N2CCN(Cc3cccc(-c4cccc(-c5nc6cc(C(F)(F)F)ccc6[nH]5)c4)c3)CC2)nc1.O=C(O)C(F)(F)F | 99 | 50 | 15
Cc1cc(=O)[nH]c(-n2nc(C)cc2NC(=O)CC(c2ccccc2)c2ccccc2)n1 | 90 | 62 | 42
NCc1cccc(-c2ccc3ccnc(N)c3c2)c1 | 100 | 96 | 7
CN(C)CCN(C)Cc1ccc(-c2cccc(NC(=O)c3ccc(Cl)cc3)c2)cc1.O=C(O)C(F)(F)F | 97 | 71 | 69
CCCCOc1c(CCNCCCCNCCc2cc(F)c3ccccc3c2OCCCC)cc(F)c2ccccc12.CS(=O)(=O)O | 96 | 78 | 97

Structure (SMILES) | Inhibition (Plasmodium falciparum [1]) [%] | Inhibition (Plasmodium falciparum [2]) [%] | Inhibition (HepG2) [%]
O=C(Cc1ccccc1)NC(CCN1CCC(N(C2CC2)S(=O)(=O)c2cccc(C(F)(F)F)c2)CC1)c1ccc(Cl)c(Cl)c1 (stereo not drawn) | 85 | 27 | 19
O=C(NCCN1CCCC1)c1ccc(-c2cccc(-c3nc4cc(F)ccc4[nH]3)c2)cc1 | 100 | 2 | 29
CN(C)CC1CCCN1Cc1ccccc1-c1cnn(C)c(=O)c1Oc1ccccc1F.O=C(O)C(F)(F)F (stereo not drawn) | 95 | 27 | 18
O=S(=O)(ON=C1CCc2ccccc21)c1ccc(Cl)cc1 | 100 | 79 | 0
O=C(/C=C/c1ccc(Cl)c(Cl)c1)NCCCCCN1CCCC(C(=O)Nc2cccc(Cl)c2)C1 (stereo not drawn) | 99 | 2 | 41
Br.CCCC1N=C(N)N=C(N)N1c1ccc(C)cc1 (stereo not drawn) | 94 | 2 | 1
CC(NC(=O)NC1CCC(CCN2CCCc3ccccc32)CC1)c1cccc2ccccc12.O=C(O)C(F)(F)F (stereo not drawn) | 90 | 83 | 0
COc1cc(NC(=O)Nc2ccc(Br)cc2C(=O)Nc2ccc(Br)cc2)cc(OC)c1OC | 99 | 98 | 0
Cl.Nc1nc(N)c2c(ccc3nn(S(=O)(=O)N4CCCC4)cc32)n1 | 95 | 0 | 69
Nc1c(Cl)cc(C(O)CNCCCCCOCCc2ccccc2)cc1C(F)(F)F (stereo not drawn) | 99 | 96 | 3
COc1ccc2c(=NN=Cc3ccccc3F)cc(C)[nH]c2c1 | 90 | 12 | 4
Cc1cccc2nc(-c3cccc(-c4cccc(NC(=O)CNC(=O)c5ccc(O)cc5)c4)c3)[nH]c12 | 94 | 49 | 9
COc1ccc(NC(=O)[C@H](Cc2ccccc2)Nc2cc(C)nc(NCCN3CCCC3)n2)cc1.O=C(O)C(F)(F)F | 97 | 3 | 15
Cc1nn(-c2ccccc2)c2sc(C(=O)N(CCCN(C)C)c3nc(-c4ccccc4)cs3)cc12.Cl | 95 | 36 | 99
CC(=O)Nc1ccc(C(=O)Nc2cccc(-c3cccc(-c4nc5cccc(C)c5[nH]4)c3)c2)cn1 | 100 | 100 | 16
